Assay outcomes (PubChem)
ELG1 DNA repair – ELG1-dependent DNA repair inhibition | HEK293T ELG1-luciferase reporter, luminescence, 16 h; DNA damage induced by 5-fluorouridine | Potency, µM (top dose mostly 46.1 µM), for the others: top-dose activity change, negative = inhibition, actives largely listed as inhibitors | 330,000 compounds, 2.3% hits | AID 504467; further: potency means the concentration at half of the fitted maximal effect; nearly all actives have a fitted effect of over 55% in size
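5-Fluorouridine DNA damage + compound/DMSO, 2,000 cells/well, 16 h, 37 °C/5% CO2. ONE-Glo, 30 min RT, luminescence. Readout = decrease in reporter signal.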
IL1B secr inh – blocks inflammasome-driven IL-1 beta release | THP-1 LPS/ATP IL-1B secretion, AlphaLISA, 16 h; active compounds read low | activity change, % at 57.5 µM | 360,000 compounds, 4.7% hits | AID 743279; in the data active means activity change below about -50%; inconclusive means mostly about -30% to -49%
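THP-1 cells pretreated 1 hr with compounds (up to 57.5 uM final), then stimulated with LPS (250 ng/mL final) plus ATP (1.25 mM final); secreted IL-1B measured by AlphaLISA after 16 hr, decreased signal indicating inhibition.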
DT40 TDP1 CPT – growth inhibition of DT40 Tdp1-/-;hTDP1 cells with camptothecin (screen for TDP1 inhibitors) | chicken DT40 Tdp1-/-;hTDP1 cells + 20 nM CPT, ATP luminescence, 48 h | Potency, µM (top dose mostly 46.2 µM), for inactives: top-dose activity change, negative = growth inhibition, usual class: inhibitors | 420,000 compounds, 12% hits; further: potency means the concentration at half of the fitted maximal effect; nearly all actives have a fitted effect of over 55% in size
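Chicken DT40 Tdp1-/- cells stably complemented with human TDP1 were seeded at 400 cells/well in medium containing 20 nM camptothecin, exposed to pin-transferred compounds, and grown at 37 °C for at least 48 hr. Viability was read as ATP luminescence.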
HT1080-NT tox – kills 2HG-producing HT-1080-NT fibrosarcoma cells; HT-1080-NT fibrosarcoma viability, CellTiter-Glo ATP luminescence, 48 h; 360,000 compounds, 1.6% hits; Potency, µM (highest dose often 46.1 µM), for inactives: at the highest dose activity, negative = less viability, most hits filed as cytotoxic;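 further: NT is the 2HG producing partner of a matched IDH1 knockdown line; potency means the concentration at half of the fitted maximal effect; 0% = DMSO-treated cells and -100% = media-only wells without cells; nearly all actives have a fitted effect of over 55% in size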
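Viability by CellTiter-Glo luminescence after 48 h compound exposure at 37C of HT-1080-NT cells (750/well, RPMI, 5% FBS). % activity scaled between DMSO wells and medium-only wells, then curve-fitted and categorized by curve class.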
DT40 TDP1 no CPT – qHTS for Inhibitors of human tyrosyl-DNA phosphodiesterase 1 (TDP1): qHTS in cells in absence of CPT; DT40 Tdp1-/- hTDP1 cells, no CPT, ATP luminescence, 48 h; 420,000 compounds, 15% hits; Potency, µM (titrated, usually from 46.2 µM), for inactives: at the top dose activity change, negative = growth inhibition, actives largely listed as inhibitors; further: potency means the concentration at half of the fitted maximal effect; nearly all actives have a fitted effect of over 55% in size
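A cellular qHTS used chicken DT40 cells lacking endogenous Tdp1 but carrying stably transfected human TDP1. Compounds were applied without camptothecin, and cell growth kinetics were judged by ATP-dependent luminescence after ≥48 hr.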
HT1080 IDH1KD tx – kills HT-1080 cells with IDH1 knockdown; 360,000 compounds, 2% hits; Potency, µM (highest dose often 46.1 µM), inactives show at the top dose activity, negative = toxicity, hits mostly cytotoxic; HT-1080 IDH1 knockdown viability, ATP luminescence, 48 h;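 further: potency means the concentration at half of the fitted maximal effect; 0% = DMSO wells and -100% = cell-free medium wells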
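In this qHTS, HT-1080 cells depleted of IDH1 are exposed for 48 h at 37 °C to compound titrations. Toxicity is scored from CellTiter-Glo luminescence, with DMSO as full viability and medium alone as none.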
* marks the source's active call; other numbers are inactive results; ? = inconclusive; . = no result given. Sampled rows, rich in hits. Any-hit rate of the full collection: about 19%. Unless noted, the call rests on the fitted dose curve; in most records, active means well fitted curve in the direction sought with a large enough effect; inconclusive means small, poorly fitted or top-dose-only effect, or another doubt; inactive means no such curve, though single readings can be large; an effect the other way counts as inactive or inconclusive. Unless noted, on the % scale 0 is the no-effect control and ±100 the full control effect.

SMILES | ELG1 DNA repair | IL1B secr inh | DT40 TDP1 CPT | HT1080-NT tox | DT40 TDP1 no CPT | HT1080 IDH1KD tx
CSc1ccc(CN2CCN(C(=O)COc3cccc(C)c3)CC2)cc1 | ? | ? | 16µM* | -6% | 21µM* | -20%
COc1ccc(P2(=O)Nc3ccccc3N2)cc1 | ? | 7 | 15µM* | -11% | ? | -20%
COC(=O)C1=C(c2cc3ccccc3s2)C[C@@H]2CC[C@H]1N2C(=O)NC1CCCCC1 | . | -14 | 18µM* | -12% | ? | -22%
Cc1ccc(O)c(C(CCN(C(C)C)C(C)C)c2ccccc2)c1 (configuration not stated) | . | . | -10% | . | -17% | .
CC[C@@H](CO)NC(=O)[C@H]1C=C2c3cccc4[nH]cc(c34)C[C@H]2N(C)C1 | . | . | 5% | . | -19% | .
COC(=O)C1=C(c2cccc(OCc3ccccc3)c2)C[C@@H]2CC[C@H]1N2C(=O)NCCc1ccc(F)cc1 | ? | ? | ? | -19% | 16µM* | -17%
C=C(C)[C@H]1O[C@H]2CC[C@@]3(C)[C@@](O)(CC[C@H]4[C@@H]5OC(C)(C)[C@H]6C[C@@H]7C(=C)Cc8c(Cl)cc9[nH]c(c5c9c8[C@@]76O)[C@@]43C)[C@]23O[C@@H]3[C@H]1O | . | . | ? | . | 12µM* | .
COc1ccc(O)c(CN2CCCC(C(=O)c3ccccc3SC)C2)c1 (configuration not stated) | ? | -23 | ? | -25% | 15µM* | ?
CCOc1ccc(NC(=S)NC2CC3CCC(C2)N3Cc2ccco2)cc1 (configuration not stated) | -10% | -7 | ? | -13% | ? | -5%
CC1(C)C[C@H]2C=C(C=O)[C@]3(C=O)C[C@]3(C)[C@H]2C1 | 5.8µM* | -108* | 0.92µM* | 16µM* | 0.82µM* | 12µM*
C[C@]1(O)CCC2C3CC[C@H]4C[C@@H](OC(=O)CNC(=O)CN)CC[C@]4(C)C3CC[C@@]21C (some centres not stated) | 7% | 39 | ? | -2% | ? | 7%
COc1ccc2[nH]c(C)c(CCNCc3cn(C)c4ccccc34)c2c1 | ? | -86* | 12µM* | ? | 9.2µM* | ?
O=[N+]([O-])c1ccc(Nc2ccccc2)cc1 | ? | 3 | ? | -2% | -20% | -5%
O=C(c1cccc(C(F)(F)F)c1)C1CCCN(Cc2ncc[nH]2)C1 (configuration not stated) | -3% | 43 | ? | -4% | -23% | 0%
CCCCCCOc1ccc(CN2CCN(CCO)CC2)cc1 | ? | ? | 16µM* | ? | 21µM* | ?
CC(=O)O[C@@]12CO[C@@H]1C[C@H](O)[C@@]1(C)C(=O)[C@H](O)C3=C(C)[C@@H](OC(=O)[C@H](O)[C@@H](NC(=O)c4ccccc4)c4ccccc4)C[C@@](O)([C@@H](OC(=O)c4ccccc4)C12)C3(C)C (some centres not stated) | ? | 15 | 0.033µM* | 0.0073µM* | 0.21µM* | ?
O=C(Nc1ccccc1)c1cccn(Cc2ccccc2)c1=O | 0% | -11 | ? | 0% | ? | ?
CCc1nc(SC)ncc1C(=O)Nc1ccc(Cl)cc1C(=O)c1ccccc1 | . | . | -1% | . | ? | .
CCOc1ccc(CCNC(=O)c2cnc3sc(N4CCCC4)nn3c2=O)cc1 | . | . | 6.5µM* | . | 2.3µM* | .
C=CCn1c(O)c(C(CC)=NCc2cc(OC)cc(OC)c2)c(=O)[nH]c1=O | ? | 76 | 7.3µM* | 23µM* | 7.3µM* | 23µM*
CCCCn1nnnc1C(c1ccnc2ccccc12)N1CCC2(CC1)C(=O)NCN2c1ccccc1 (configuration not stated) | . | -14 | 16µM* | 10% | ? | -1%
COc1cc(C(C)=O)ccc1OCc1cc(C(=O)N(C)CCC2CCCCO2)no1 (configuration not stated) | ? | 6 | -24% | 3% | ? | -10%
CNC(=O)Oc1ccc(-c2cn3cc(C)ccc3n2)cc1 | ? | ? | ? | -11% | 12µM* | -29%
CCOC(=O)[C@]12Cc3cc(OC)ccc3[C@H]1N(CC(=O)OC)C(=O)c1cc(OC)ccc12 | . | -57* | 18µM* | ? | 6.5µM* | ?
COc1ccc2[nH]cc(CCN)c2c1 | -2% | 0 | ? | -7% | -27% | -1%
Cc1ccc2c(c1)N(C(C)C(=O)N1CCC3(CC1)OCCO3)C(=O)CO2 (configuration not stated) | -1% | -6 | -14% | 12% | 8% | -1%
COC(=O)C1=C(c2ccc(OC)c(OC)c2)C[C@@H]2CC[C@H]1N2C(=O)NCc1cc(C)oc1C(F)(F)F | -9% | 8 | -8% | 8% | -23% | 11%
